Assay results as given in article PMC7862700, “An all-to-all approach to the identification of sequence-specific readers for epigenetic DNA modifications on cytosine”.

Assays:
Experiment in all cases: DAPPL (digital affinity profiling via proximity ligation, sequencing); 10 mM Tris-HCl pH 7.5, 50 mM NaCl, 1 mM DTT, 4% glycerol, room temperature, 30 min; GST-TFs on glutathione beads, 16-mer random dsDNA library, 0.1% formaldehyde crosslink after washing; high values mean tight binding
FLI1 = biological target: T1, FLI1 (Homo sapiens, UniProt Q01543 1-452); details: protein: recombinant; tags: N-terminal GST; dsDNA, one strand shown
T1 sequence: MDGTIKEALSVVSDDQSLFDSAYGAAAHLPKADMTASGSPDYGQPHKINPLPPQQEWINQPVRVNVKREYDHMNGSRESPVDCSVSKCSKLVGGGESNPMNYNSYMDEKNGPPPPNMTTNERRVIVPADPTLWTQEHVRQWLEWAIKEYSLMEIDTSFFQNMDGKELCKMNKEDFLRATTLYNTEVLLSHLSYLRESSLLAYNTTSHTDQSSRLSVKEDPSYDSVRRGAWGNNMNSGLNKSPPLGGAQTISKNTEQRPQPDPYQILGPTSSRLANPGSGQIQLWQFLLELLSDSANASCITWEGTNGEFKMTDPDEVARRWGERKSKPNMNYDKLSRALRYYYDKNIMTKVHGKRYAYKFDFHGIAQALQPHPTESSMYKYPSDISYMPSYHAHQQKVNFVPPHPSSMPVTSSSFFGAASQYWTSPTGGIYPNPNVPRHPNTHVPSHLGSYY
Method in brief: (§1)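 Human transcription factors fused to GST were expressed in yeast, captured on glutathione beads, given DNA barcodes and pooled with a GST-only negative control. Pools were incubated with 200 nmole of a 16-mer random double-stranded DNA library in Tris/NaCl/DTT/glycerol buffer at room temperature for 30 min. They were then washed, crosslinked with 0.1% formaldehyde, proximity-ligated (BsaI/T4 ligase, 1 h, 37 °C), PCR-amplified and sequenced on an Illumina NextSeq500. Binding signal is each 6-mer's read frequency for a factor divided by its frequency for the GST control.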

ELK1 = biological target: T2, ELK1 (Homo sapiens, UniProt P19419 1-428); details: protein: recombinant; tags: N-terminal GST; dsDNA, one strand shown
T2 sequence: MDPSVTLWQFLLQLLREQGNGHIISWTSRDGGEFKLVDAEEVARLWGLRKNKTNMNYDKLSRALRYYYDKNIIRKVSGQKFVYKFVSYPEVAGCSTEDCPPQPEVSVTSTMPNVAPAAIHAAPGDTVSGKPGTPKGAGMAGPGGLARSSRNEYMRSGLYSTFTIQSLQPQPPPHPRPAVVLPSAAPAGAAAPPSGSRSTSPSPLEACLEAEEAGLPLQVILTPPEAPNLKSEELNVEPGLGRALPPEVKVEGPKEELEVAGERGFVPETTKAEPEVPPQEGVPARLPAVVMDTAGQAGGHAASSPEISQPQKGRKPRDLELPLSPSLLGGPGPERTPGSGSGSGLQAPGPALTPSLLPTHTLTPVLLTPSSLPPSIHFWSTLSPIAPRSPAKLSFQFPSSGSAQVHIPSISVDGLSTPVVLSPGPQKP
Method in brief: as §1

GABPA = biological target: T3, GABPA (Homo sapiens, UniProt Q06546 1-454); details: protein: recombinant; tags: N-terminal GST; dsDNA, one strand shown
T3 sequence: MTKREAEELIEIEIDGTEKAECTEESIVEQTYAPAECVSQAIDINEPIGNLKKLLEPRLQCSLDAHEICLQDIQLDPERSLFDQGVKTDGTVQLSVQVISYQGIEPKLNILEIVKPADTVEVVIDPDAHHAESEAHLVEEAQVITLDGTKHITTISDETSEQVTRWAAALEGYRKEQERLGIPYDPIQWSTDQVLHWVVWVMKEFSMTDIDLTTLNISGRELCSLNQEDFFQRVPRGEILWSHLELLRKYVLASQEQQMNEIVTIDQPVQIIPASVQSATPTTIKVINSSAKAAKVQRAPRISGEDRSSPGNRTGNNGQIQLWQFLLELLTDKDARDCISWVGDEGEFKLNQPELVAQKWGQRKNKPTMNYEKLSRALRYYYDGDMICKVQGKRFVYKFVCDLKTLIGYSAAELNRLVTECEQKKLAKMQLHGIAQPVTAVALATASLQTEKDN
Method in brief: as §1

ERG = biological target: T4, ERG (Homo sapiens, UniProt P11308 1-479); details: protein: recombinant; tags: N-terminal GST; dsDNA, one strand shown
T4 sequence: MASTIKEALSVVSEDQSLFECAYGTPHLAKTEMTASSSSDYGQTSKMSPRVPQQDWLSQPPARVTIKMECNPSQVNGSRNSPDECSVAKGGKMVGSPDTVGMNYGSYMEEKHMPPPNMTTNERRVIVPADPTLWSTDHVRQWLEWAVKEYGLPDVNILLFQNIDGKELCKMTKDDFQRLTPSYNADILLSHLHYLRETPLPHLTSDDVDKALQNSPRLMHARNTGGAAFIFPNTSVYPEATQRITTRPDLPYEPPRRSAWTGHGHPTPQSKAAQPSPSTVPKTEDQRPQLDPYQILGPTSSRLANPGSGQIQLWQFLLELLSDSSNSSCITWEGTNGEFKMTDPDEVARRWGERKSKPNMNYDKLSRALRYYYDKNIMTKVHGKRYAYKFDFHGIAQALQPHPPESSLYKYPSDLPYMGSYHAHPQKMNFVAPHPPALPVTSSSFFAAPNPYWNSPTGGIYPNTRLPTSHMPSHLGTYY
Method in brief: as §1

ELF1 = ELF1 (Homo sapiens, UniProt P32519 1-619); details: protein: recombinant; tags: N-terminal GST; dsDNA, one strand shown
Chain of ELF1 (P32519 whole entry): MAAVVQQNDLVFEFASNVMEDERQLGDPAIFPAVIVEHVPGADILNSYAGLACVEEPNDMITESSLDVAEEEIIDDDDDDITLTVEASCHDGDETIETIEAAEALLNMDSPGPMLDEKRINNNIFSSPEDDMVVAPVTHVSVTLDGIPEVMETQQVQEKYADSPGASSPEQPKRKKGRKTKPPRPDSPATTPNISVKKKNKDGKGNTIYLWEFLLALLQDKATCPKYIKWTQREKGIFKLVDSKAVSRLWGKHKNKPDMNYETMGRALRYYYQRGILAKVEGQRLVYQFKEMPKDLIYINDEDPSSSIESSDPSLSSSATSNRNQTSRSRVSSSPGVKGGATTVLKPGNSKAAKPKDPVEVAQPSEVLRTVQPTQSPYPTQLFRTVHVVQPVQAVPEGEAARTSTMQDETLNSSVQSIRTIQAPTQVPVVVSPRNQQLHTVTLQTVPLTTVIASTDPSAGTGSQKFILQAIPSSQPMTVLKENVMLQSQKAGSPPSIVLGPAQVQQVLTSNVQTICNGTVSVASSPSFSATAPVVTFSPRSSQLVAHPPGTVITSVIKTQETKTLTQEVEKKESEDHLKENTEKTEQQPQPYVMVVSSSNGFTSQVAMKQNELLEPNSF
Method in brief: as §1

EHF = biological target: T5, EHF (Homo sapiens, UniProt Q9NZC4 1-300); details: protein: recombinant; tags: N-terminal GST; dsDNA, one strand shown
T5 sequence: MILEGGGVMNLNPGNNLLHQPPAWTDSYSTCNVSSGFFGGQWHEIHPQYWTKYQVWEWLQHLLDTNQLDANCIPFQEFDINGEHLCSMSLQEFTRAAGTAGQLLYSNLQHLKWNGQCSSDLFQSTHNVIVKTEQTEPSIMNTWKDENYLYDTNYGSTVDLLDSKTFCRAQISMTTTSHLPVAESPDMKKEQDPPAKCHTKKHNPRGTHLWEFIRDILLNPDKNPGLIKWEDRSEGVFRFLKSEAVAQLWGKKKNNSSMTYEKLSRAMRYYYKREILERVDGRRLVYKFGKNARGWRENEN
Method in brief: as §1

SPI1 = SPI1 (Homo sapiens, UniProt P17947 1-270); details: protein: recombinant; tags: N-terminal GST; dsDNA, one strand shown
Method in brief: as §1

SPIB = SPIB (Homo sapiens, UniProt Q01892 1-262); details: protein: recombinant; tags: N-terminal GST; dsDNA, one strand shown
Chain of SPIB (Q01892 whole entry): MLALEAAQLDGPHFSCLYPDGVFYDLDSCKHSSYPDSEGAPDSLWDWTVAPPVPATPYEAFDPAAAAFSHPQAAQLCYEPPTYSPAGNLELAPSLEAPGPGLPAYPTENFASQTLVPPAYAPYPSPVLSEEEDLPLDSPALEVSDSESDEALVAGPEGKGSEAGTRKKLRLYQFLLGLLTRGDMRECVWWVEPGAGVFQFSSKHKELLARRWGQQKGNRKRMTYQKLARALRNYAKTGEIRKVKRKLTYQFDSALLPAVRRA
Method in brief: as §1

ELK3 = biological target: T6, ELK3 (Homo sapiens, UniProt P41970 1-407); details: protein: recombinant; tags: N-terminal GST; dsDNA, one strand shown
T6 sequence: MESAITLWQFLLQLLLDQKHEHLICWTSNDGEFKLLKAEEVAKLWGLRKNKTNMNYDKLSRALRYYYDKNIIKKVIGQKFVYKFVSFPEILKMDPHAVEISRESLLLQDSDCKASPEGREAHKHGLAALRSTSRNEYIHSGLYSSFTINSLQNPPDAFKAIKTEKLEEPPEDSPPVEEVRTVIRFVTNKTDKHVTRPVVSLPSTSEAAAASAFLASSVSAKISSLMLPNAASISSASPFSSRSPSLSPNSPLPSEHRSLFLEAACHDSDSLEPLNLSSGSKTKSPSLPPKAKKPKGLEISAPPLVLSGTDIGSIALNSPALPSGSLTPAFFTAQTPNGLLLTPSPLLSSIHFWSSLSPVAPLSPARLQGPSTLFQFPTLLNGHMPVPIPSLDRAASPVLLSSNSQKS
Method in brief: as §1

FEV = biological target: T7, FEV (Homo sapiens, UniProt Q99581 1-238); details: protein: recombinant; tags: N-terminal GST; dsDNA, one strand shown
T7 sequence: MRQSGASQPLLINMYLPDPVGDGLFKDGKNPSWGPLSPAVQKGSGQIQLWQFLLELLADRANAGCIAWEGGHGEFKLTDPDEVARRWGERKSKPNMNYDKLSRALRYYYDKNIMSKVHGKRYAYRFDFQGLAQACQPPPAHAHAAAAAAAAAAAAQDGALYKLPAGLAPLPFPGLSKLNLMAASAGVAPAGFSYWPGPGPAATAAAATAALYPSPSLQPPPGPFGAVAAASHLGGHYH
Method in brief: as §1

ETV5 = ETV5 (Homo sapiens, UniProt P41161 1-510); details: protein: recombinant; tags: N-terminal GST; dsDNA, one strand shown
Chain of ETV5 (P41161 whole entry): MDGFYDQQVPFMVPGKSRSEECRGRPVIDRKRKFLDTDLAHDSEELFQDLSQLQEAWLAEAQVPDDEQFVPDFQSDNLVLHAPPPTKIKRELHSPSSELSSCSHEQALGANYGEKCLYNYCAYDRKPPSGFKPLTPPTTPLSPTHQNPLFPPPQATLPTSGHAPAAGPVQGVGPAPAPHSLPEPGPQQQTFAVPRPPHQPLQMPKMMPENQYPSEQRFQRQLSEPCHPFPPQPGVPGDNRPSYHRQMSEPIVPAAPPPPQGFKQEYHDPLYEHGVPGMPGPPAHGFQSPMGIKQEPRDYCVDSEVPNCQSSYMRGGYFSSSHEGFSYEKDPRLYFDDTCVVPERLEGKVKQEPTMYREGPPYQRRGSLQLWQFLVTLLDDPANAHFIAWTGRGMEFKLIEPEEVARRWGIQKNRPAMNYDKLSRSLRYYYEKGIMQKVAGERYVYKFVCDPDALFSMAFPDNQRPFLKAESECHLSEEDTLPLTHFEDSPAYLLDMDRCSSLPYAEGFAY
Method in brief: as §1

HSF1 = HSF1 (Homo sapiens, UniProt Q00613 1-529); details: protein: recombinant; tags: N-terminal GST; chain copies: 3; dsDNA, one strand shown
Chain of HSF1 (Q00613 whole entry): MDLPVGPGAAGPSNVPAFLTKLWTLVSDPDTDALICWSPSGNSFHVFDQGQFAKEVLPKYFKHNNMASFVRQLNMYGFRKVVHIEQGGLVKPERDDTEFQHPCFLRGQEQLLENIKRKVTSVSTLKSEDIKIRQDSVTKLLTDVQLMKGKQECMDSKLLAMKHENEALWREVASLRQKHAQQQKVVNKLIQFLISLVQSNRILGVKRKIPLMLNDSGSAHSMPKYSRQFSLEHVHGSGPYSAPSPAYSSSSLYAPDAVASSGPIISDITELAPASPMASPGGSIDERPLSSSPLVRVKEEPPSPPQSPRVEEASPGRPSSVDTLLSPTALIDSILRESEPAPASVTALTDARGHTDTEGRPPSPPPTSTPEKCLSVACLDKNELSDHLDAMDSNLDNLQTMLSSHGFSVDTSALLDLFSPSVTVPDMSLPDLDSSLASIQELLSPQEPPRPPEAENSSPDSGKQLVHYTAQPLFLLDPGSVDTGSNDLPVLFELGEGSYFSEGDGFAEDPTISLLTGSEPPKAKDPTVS
Method in brief: as §1

SPIC = biological target: T8, SPIC (Homo sapiens, UniProt Q8N5J4 1-248); details: protein: recombinant; tags: N-terminal GST; dsDNA, one strand shown
T8 sequence: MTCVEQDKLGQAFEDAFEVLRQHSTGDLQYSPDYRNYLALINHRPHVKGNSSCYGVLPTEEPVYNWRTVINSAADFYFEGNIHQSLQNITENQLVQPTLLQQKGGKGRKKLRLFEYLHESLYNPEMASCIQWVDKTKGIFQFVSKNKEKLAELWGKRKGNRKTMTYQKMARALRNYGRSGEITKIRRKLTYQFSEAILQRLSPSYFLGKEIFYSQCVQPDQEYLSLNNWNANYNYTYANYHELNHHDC
Method in brief: as §1

ELF4 = ELF4 (Homo sapiens, UniProt Q99607 1-663); details: protein: recombinant; tags: N-terminal GST; dsDNA, one strand shown
Chain of ELF4 (Q99607 whole entry): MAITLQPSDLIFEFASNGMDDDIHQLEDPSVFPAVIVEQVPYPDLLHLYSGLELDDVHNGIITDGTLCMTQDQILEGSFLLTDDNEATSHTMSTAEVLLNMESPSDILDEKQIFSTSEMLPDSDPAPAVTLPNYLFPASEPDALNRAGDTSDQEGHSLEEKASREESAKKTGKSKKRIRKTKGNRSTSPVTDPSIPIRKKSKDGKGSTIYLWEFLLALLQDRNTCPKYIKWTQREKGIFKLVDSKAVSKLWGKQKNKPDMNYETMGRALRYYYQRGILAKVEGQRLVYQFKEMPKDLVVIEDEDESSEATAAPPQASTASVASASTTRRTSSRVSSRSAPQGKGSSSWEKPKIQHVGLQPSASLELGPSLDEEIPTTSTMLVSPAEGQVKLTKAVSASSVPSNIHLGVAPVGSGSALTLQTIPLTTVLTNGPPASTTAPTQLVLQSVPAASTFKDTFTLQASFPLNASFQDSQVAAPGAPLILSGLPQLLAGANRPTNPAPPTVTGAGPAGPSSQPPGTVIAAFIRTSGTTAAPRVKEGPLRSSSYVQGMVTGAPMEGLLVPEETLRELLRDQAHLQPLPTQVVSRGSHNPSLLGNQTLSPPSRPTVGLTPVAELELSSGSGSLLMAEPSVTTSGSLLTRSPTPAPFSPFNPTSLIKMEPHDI
Method in brief: as §1

ELK4 = biological target: T9, ELK4 (Homo sapiens, UniProt P28324-2 1-405); details: protein: recombinant; tags: N-terminal GST; dsDNA, one strand shown
T9 sequence: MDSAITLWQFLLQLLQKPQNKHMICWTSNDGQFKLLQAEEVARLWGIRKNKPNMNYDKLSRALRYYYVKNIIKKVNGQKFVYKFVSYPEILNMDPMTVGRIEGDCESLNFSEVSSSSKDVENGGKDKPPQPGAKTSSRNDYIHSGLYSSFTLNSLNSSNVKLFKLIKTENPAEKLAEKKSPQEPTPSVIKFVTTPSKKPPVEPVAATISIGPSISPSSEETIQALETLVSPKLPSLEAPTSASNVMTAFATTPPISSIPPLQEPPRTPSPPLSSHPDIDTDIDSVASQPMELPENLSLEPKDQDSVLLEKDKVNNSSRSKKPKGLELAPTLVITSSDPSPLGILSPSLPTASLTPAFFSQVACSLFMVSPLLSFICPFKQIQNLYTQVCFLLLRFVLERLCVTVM
Method in brief: as §1

ETV2 = biological target: T10, ETV2 (Homo sapiens, UniProt O00321 1-342); details: protein: recombinant; tags: N-terminal GST; dsDNA, one strand shown
T10 sequence: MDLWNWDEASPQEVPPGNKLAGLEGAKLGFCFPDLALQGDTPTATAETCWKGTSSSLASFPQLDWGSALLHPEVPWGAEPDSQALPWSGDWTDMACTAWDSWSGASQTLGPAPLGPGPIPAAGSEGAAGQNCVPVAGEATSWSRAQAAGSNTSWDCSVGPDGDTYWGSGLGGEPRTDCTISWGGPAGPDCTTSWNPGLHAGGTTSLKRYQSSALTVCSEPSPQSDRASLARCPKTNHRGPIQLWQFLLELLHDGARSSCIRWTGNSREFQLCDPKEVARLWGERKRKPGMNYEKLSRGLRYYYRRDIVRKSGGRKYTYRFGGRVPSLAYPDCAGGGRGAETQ
Method in brief: as §1

ELF3 = biological target: T11, ELF3 (Homo sapiens, UniProt P78545 1-371); details: protein: recombinant; tags: N-terminal GST; dsDNA, one strand shown
T11 sequence: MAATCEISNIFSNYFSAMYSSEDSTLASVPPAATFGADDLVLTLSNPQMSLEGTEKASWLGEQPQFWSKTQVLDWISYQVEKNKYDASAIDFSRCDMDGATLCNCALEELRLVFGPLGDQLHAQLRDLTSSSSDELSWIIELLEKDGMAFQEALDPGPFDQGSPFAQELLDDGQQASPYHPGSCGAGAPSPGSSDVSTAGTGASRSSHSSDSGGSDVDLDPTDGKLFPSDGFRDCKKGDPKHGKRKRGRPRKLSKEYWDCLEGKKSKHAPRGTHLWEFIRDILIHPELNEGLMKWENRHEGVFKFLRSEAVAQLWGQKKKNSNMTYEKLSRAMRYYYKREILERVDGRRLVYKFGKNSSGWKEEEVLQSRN
Method in brief: as §1

CRX = CRX (Homo sapiens, UniProt O43186 1-299); details: protein: recombinant; tags: N-terminal GST; dsDNA, one strand shown
Chain of CRX (O43186 whole entry): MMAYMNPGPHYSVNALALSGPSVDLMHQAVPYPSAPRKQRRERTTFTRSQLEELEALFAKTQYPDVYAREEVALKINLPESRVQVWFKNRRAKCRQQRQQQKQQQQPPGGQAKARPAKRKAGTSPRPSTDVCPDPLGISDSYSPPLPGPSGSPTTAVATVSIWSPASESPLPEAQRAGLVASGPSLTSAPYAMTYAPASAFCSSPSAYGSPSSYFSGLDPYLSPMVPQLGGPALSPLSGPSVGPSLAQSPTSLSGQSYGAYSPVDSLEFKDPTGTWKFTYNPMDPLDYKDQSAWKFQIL
Method in brief: as §1

ETV1 = ETV1 (Homo sapiens, UniProt P50549 1-477); details: protein: recombinant; tags: N-terminal GST; dsDNA, one strand shown
Chain of ETV1 (P50549 whole entry): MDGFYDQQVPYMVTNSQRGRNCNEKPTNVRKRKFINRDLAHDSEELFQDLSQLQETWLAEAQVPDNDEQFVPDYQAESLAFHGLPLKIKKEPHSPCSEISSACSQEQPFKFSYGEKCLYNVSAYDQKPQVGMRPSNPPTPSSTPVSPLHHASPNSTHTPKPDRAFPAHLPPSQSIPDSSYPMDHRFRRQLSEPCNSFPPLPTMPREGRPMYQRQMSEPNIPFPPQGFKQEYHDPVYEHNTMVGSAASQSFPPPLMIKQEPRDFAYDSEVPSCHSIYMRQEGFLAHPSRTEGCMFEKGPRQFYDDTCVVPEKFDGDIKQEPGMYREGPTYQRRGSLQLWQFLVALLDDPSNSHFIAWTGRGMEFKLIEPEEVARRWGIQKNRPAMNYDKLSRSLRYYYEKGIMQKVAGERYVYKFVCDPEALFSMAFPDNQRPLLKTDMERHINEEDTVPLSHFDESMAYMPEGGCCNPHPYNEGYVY
Method in brief: as §1

CTTTGT was tested, and the binding signal (FLI1) was 1.34 fold enrichment (6-mer frequency, TF over GST control), the binding signal (ELK1) was 1.3 fold enrichment (6-mer frequency, TF over GST control) and the binding signal (GABPA) was 1.2 fold enrichment (6-mer frequency, TF over GST control). For the same sequence, the binding signal (ERG) was 1.27 fold enrichment (6-mer frequency, TF over GST control), the binding signal (ELF1) was 1.36 fold enrichment (6-mer frequency, TF over GST control) and the binding signal (EHF) was 1.48 fold enrichment (6-mer frequency, TF over GST control). The binding signal (SPI1) was 1.36 fold enrichment (6-mer frequency, TF over GST control), the binding signal (SPIB) was 1.22 fold enrichment (6-mer frequency, TF over GST control) and the binding signal (ELK3) was 1.29 fold enrichment (6-mer frequency, TF over GST control). The binding signal (FEV) was 1.28 fold enrichment (6-mer frequency, TF over GST control), the binding signal (ETV5) was 1.3 fold enrichment (6-mer frequency, TF over GST control) and the binding signal (HSF1) was 1.22 fold enrichment (6-mer frequency, TF over GST control). The binding signal (SPIC) was 1.21 fold enrichment (6-mer frequency, TF over GST control), the binding signal (ELF4) was 1.29 fold enrichment (6-mer frequency, TF over GST control) and the binding signal (ELK4) was 1.43 fold enrichment (6-mer frequency, TF over GST control). The binding signal (ETV2) was 1.03 fold enrichment (6-mer frequency, TF over GST control), the binding signal (ELF3) was 1.23 fold enrichment (6-mer frequency, TF over GST control) and the binding signal (CRX) was 1.38 fold enrichment (6-mer frequency, TF over GST control). The binding signal (ETV1) was 1.25 fold enrichment (6-mer frequency, TF over GST control).
